In experiment [1] the target is T1, Aurora kinase A (Homo sapiens) (UniProt O14965).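 Further: values are mean percent inhibition.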
T1 sequence (whole entry): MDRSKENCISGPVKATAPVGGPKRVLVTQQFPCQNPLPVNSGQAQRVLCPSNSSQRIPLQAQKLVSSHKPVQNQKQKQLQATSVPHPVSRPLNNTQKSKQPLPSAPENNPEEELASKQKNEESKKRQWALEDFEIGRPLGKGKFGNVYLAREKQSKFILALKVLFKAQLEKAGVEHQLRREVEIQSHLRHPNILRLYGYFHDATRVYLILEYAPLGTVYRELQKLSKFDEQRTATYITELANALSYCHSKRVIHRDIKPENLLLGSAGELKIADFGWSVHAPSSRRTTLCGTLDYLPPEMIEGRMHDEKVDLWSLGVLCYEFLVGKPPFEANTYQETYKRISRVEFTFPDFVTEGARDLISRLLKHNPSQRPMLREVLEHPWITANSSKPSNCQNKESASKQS
The settings on record: at 1 µM.

In experiment [2] the target is Aurora kinase B (Homo sapiens) (UniProt Q96GD4). The following applies: at 0.1 µM.
Experiment [3] has the same target. The following applies: at 1 µM.
In experiment [4] the target is T2, Aurora kinase C (Homo sapiens) (UniProt Q9UQB9).
T2 sequence (whole entry): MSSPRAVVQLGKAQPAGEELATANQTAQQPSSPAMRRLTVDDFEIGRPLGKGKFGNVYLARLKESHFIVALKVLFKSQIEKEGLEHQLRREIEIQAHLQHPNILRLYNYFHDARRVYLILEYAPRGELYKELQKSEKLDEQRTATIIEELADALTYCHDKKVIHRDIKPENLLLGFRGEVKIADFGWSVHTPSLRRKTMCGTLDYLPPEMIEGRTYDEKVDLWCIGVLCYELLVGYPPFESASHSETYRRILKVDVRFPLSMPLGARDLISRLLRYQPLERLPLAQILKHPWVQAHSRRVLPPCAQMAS
The following applies: at 0.1 µM.

The target in experiment [5] is T2, Aurora kinase C (Homo sapiens). The following applies: at 1 µM.
For experiment [6], the target named is Serine/threonine-protein kinase 10 (Homo sapiens) (UniProt O94804). The settings on record: at 0.1 µM.
Experiment [7] shares this target. The following applies: at 1 µM.
Experiment [8] concerns the target T3, Mitogen-activated protein kinase kinase kinase kinase 2 (Homo sapiens) (UniProt Q12851).
T3 sequence (whole entry): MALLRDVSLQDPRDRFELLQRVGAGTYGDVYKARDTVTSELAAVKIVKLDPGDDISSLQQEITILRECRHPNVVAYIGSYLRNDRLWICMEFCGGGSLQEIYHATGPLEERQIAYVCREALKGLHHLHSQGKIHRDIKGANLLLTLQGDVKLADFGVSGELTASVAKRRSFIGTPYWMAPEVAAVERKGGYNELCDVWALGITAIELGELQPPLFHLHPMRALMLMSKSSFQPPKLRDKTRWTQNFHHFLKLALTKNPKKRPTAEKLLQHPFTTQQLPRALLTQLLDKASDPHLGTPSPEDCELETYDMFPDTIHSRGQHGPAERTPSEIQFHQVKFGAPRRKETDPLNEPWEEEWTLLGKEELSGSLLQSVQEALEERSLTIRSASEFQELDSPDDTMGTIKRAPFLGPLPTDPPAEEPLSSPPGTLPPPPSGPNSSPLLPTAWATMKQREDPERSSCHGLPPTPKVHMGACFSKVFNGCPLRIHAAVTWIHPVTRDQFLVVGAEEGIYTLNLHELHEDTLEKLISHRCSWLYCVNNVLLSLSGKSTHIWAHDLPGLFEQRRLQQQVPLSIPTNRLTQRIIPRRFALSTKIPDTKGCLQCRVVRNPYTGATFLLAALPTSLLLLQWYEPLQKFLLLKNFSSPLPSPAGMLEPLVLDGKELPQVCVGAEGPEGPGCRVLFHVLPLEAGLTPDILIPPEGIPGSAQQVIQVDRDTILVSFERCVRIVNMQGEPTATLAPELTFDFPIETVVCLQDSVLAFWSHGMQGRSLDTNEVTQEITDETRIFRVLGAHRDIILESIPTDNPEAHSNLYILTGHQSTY
The settings on record: at 0.1 µM.

The target in experiment [9] is T3, Mitogen-activated protein kinase kinase kinase kinase 2 (Homo sapiens). The settings on record: at 1 µM.
For experiment [10], the target named is Mitogen-activated protein kinase kinase kinase kinase 4 (Homo sapiens) (UniProt O95819). The following applies: at 0.1 µM.

Broadly, the inhibition is the relative decrease from the control value, in per cent.

Sequence of Mitogen-activated protein kinase kinase kinase kinase 4 (Homo sapiens) (O95819 2-1239 limits assumed): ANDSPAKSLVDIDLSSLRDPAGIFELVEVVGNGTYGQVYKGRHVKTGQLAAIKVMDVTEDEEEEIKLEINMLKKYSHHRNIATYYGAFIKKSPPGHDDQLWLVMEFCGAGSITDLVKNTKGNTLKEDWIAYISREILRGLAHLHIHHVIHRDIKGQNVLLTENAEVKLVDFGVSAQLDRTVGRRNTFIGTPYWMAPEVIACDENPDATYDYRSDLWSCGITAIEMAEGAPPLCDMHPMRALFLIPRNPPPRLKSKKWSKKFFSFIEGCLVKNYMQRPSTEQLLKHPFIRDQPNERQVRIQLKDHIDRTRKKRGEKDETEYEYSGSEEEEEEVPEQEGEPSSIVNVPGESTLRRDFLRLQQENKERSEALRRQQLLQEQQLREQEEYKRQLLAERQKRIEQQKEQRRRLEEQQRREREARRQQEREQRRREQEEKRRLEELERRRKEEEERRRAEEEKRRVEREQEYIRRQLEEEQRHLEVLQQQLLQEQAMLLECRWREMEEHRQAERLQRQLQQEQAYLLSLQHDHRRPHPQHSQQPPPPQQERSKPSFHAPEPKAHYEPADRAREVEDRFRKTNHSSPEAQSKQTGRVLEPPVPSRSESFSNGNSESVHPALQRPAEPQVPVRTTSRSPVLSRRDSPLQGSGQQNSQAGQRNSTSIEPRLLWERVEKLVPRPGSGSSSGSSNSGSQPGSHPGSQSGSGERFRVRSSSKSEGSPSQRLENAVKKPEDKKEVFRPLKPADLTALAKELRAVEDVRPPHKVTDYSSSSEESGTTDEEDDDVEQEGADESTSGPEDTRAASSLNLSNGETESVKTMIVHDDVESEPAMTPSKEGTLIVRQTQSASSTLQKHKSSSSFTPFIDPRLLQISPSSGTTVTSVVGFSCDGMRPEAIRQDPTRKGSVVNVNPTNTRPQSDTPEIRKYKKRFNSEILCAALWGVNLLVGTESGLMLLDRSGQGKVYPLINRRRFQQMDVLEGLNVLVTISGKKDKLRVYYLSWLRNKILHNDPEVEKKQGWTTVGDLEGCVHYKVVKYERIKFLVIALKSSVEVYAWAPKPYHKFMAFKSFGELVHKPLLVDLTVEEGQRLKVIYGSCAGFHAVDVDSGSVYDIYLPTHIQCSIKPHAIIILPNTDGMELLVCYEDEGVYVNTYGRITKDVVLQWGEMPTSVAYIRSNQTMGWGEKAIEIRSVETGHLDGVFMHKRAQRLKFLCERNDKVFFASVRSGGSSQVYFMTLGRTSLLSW
Sequence of Aurora kinase B (Homo sapiens) (Q96GD4 whole entry): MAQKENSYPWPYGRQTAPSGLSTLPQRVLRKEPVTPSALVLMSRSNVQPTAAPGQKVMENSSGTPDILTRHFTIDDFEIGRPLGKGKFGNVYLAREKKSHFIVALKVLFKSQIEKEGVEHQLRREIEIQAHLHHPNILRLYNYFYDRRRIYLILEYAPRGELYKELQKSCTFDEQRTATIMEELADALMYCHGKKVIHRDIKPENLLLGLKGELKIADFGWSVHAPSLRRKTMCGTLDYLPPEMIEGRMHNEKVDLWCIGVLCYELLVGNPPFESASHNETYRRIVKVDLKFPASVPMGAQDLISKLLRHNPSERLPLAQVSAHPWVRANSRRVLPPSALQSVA
Sequence of Serine/threonine-protein kinase 10 (Homo sapiens) (O94804 whole entry, looked up): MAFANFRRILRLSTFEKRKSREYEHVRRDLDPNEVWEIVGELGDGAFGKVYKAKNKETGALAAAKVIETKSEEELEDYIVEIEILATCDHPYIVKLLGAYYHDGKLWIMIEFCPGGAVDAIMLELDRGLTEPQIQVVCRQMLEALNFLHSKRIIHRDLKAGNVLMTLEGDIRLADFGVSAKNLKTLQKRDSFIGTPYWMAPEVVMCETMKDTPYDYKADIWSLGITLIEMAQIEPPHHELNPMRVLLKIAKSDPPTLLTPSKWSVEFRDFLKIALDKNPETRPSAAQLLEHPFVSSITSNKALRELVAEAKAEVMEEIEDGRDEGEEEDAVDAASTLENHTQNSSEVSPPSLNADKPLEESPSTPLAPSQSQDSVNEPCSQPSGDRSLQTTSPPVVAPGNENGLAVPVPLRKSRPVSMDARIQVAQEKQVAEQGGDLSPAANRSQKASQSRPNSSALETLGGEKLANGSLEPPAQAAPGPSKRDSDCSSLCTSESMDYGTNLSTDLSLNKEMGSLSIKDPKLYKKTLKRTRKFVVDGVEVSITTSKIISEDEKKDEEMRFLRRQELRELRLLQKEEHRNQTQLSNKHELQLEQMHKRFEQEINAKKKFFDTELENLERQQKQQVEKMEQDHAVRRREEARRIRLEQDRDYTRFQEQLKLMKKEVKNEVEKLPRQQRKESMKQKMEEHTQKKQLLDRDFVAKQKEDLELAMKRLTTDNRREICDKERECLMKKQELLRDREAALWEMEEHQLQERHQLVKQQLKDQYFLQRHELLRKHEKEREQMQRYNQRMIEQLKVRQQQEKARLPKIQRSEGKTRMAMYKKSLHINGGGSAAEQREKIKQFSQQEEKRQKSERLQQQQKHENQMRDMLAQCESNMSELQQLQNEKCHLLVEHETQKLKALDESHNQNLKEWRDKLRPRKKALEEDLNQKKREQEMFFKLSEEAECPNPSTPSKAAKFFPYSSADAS

On to `Fc1ccc(-c2ncn(C3CCNCC3)c2-c2ccnc(Oc3ccc4c(c3)OCO4)n2)cc1`, for which the inhibition was 2.71% in experiment [1]; 5.39% in experiment [2]; 7.86% in [3]; 7.07% in experiment [4]; 11.4% in experiment [5]; 8.13% in experiment [6]. Further, the inhibition stood at 7.17% in experiment [7], 1.35% in experiment [8], 9.73% in experiment [9] and 2.42% in experiment [10].

Regarding `COc1cccc(/C=N/Nc2ncnc3c2cnn3-c2cccc(OC)c2)c1`, the inhibition in experiment [1] stood at 3.52%; in experiment [2], 2.75%; in experiment [3], 5.96%; in [4], 0.31%; in [5] it was 3.9%; in [6] it was 5.31%. Also, the inhibition is 6.35% in experiment [7], -0.07% in experiment [8], 2.67% in [9] and 7.63% in [10].

For the compound `CCS(=O)(=O)c1ccc(OC)c(Nc2ncc(-c3cccc(-c4ccccc4F)c3)o2)c1`, the inhibition was 15% in [1]; 3.23% in experiment [2]; 3.48% in experiment [3]; 0.45% in [4]; -0.17% in experiment [5]; 2.05% in [6]. Also, the inhibition is 15.4% in experiment [7], 1.69% in experiment [8], 2.38% in experiment [9] and 2.34% in experiment [10].

Regarding `C#Cc1cccc(Nc2ncnc3ccc(OCCCCNCCS(C)(=O)=O)cc23)c1`, the inhibition in experiment [1] was -0.05%; in experiment [2], -2.61%; in experiment [3] it was 2.47%; in experiment [4], -2.83%; in [5], -5.69%; in [6] it was 23.4%. Further, the inhibition in experiment [7] was 75.4%; in [8], 1.44%; in experiment [9], 5.3%; in [10], 5.65%.

`COc1cc(N2CCN(C(C)C)CC2)ccc1Nc1nc(Nc2ccc(F)cc2C(=O)NC[C@@H](O)CO)c2cc[nH]c2n1`: the inhibition was -2.23% in experiment [1]; -2.39% in experiment [2]; 3.15% in [3]; -2.54% in experiment [4]; -7.09% in experiment [5]; 6.3% in experiment [6]. The inhibition in [7] stood at 9.7%; in experiment [8], 1.34%; in experiment [9], 1.33%; in [10] it was 4.24%.

On to `O=C(Nc1ccc(Oc2ccc3[nH]c(NC(=O)c4ccccc4)nc3c2)cc1)Nc1cc(C(F)(F)F)ccc1F`, for which the inhibition in experiment [1] stood at 12.4%; in experiment [2], 0.59%; in [3] it was 13.9%; in [4], 3.42%; in experiment [5], 40.8%; in experiment [6] it was 12.8%. Besides, the inhibition in [7] is 50.2%; in experiment [8] it was 1.6%; in experiment [9], 19%; in [10], 3.95%.

As to `N#Cc1ccc(Oc2nccc(-c3c(-c4ccc(F)cc4)ncn3C3CCNCC3)n2)cc1`, the inhibition stood at 4.78% in [1]; 3.58% in experiment [2]; 5.49% in experiment [3]; 0.14% in [4]; 3.86% in [5]; 6.19% in experiment [6]. Moreover, the inhibition in [7] came out at 8.89%; in experiment [8] it was 0.91%; in experiment [9] it was 4.07%; in [10] it was 3.8%.

As for `COc1cc(Nc2ncc3c(C)nc(-c4cccc(C(F)(F)F)c4)n3n2)cc(OC)c1OC`, the inhibition is 36.2% in experiment [1]; 4.06% in [2]; 14.4% in [3]; 1.2% in experiment [4]; 11.3% in experiment [5]; 6.36% in experiment [6]. Also, the inhibition in experiment [7] was 12.5%; in [8], -0.1%; in [9], 7.98%; in experiment [10] it was 11.3%.

As for `CCc1cccc(CC)c1/C=C/c1cncc(C(=O)NC)c1`, the inhibition in experiment [1] was 6.42%; in [2], -0.55%; in experiment [3], 6.73%; in experiment [4], 0.82%; in [5] it was 11.7%; in experiment [6] it was 1.38%. The inhibition is 5.08% in experiment [7], 0.77% in [8], 0.32% in experiment [9] and 1.73% in [10].

Consider `COC(=O)Nc1nc2ccc(Sc3ccc(NC(=O)Nc4cc(C(F)(F)F)ccc4F)cc3)cc2[nH]1`, for which the inhibition worked out at 7.64% in experiment [1]; 0.96% in experiment [2]; 8.08% in experiment [3]; 1.09% in [4]; 6.4% in experiment [5]; 18.9% in [6]. For the same compound, the inhibition in [7] is 72.7%; in experiment [8], 7.11%; in [9], 27.5%; in [10] it was 5%.

In the case of `Nc1nccc(-c2c(-c3ccc(F)cc3)ncn2C2CCC(O)CC2)n1` (stereo not given), the inhibition in experiment [1] was 22%; in [2] it was -3.41%; in experiment [3], 4.15%; in [4] it was -1.77%; in experiment [5], -2.2%; in experiment [6], -0.75%. Moreover, the inhibition in [7] stood at 9.11%; in experiment [8], 2.53%; in [9], 16.2%; in [10], 9.24%.

For `O=C(NCC1CC1)c1ccc(-c2cccc(C(=O)NC3CC3)c2)cc1`, the inhibition in experiment [1] was found to be 6.45%; in experiment [2], 2.04%; in experiment [3], 5.76%; in [4], 0.57%; in experiment [5], 11.8%; in [6] it was 3.1%. The inhibition was -0.77% in [7], 1.43% in experiment [8], 2.37% in experiment [9] and 2.9% in experiment [10].

As for `COc1cc(C)c(N(C)C(=O)CN(C)C)cc1Nc1nc(Nc2cccc(F)c2C(N)=O)c2cc[nH]c2n1`, the inhibition in experiment [1] is -1.19%; in experiment [2], -3.04%; in experiment [3], -0.55%; in experiment [4] it was -3.75%; in experiment [5], 4.56%; in [6], 1.37%. Also, the inhibition came to 2.05% in [7], 2.17% in experiment [8], 3.67% in experiment [9] and 0.4% in [10].

Turning to `NC(=O)c1cc(-c2ccc(F)cc2)cc(-c2ccncc2)c1N`, the inhibition was 4.02% in experiment [1]; 2.72% in experiment [2]; 3.54% in experiment [3]; -0.44% in experiment [4]; -4.53% in experiment [5]; 6.15% in [6]. The inhibition was 5.86% in [7], 0.12% in [8], 2.33% in [9] and 4.49% in experiment [10].

Take `CS(=O)(=O)CCNCc1cc(-c2cc3c(Nc4ccc(OCc5cccc(F)c5)c(Cl)c4)ncnc3s2)cs1`: the inhibition came to 4.87% in [1]; 5.13% in experiment [2]; 9.34% in [3]; 3.65% in experiment [4]; 8.71% in [5]; 9.33% in [6]. The inhibition in experiment [7] is 12.9%; in [8], 0.39%; in experiment [9] it was 3.81%; in [10] it was 4.31%.

Consider `NS(=O)(=O)c1ccc(Nc2cc(-c3ccc(O)c(F)c3)n[nH]2)cc1`, for which the inhibition in [1] was 37.3%; in [2] it was 0.09%; in experiment [3], 19.4%; in experiment [4] it was -0.76%; in [5], 22.4%; in [6] it was -0.42%. Further, the inhibition came out at 16.4% in [7], 0.41% in experiment [8], 6.09% in experiment [9] and 18.7% in experiment [10].

Consider `COc1ccc2cc(-c3c(-c4ccncc4)nc(-c4ccc([S+](C)[O-])cc4C)n3C)ccc2c1` (stereo not given), for which the inhibition in experiment [1] was 4.24%; in experiment [2], 2.96%; in [3] it was 6.06%; in experiment [4], -0.11%; in experiment [5], 2.95%; in [6] it was 52.4%. In addition, the inhibition in experiment [7] was 97.3%; in experiment [8], -0.16%; in experiment [9] it was 0.1%; in experiment [10], 1.21%.

`O=C1NC(=O)C(c2cccc(Cl)c2)=C1Nc1ccc(Cl)c(C(=O)O)c1`: the inhibition in experiment [1] is 8.62%; in [2], 0.94%; in [3], 8.32%; in experiment [4] it was 5.84%; in experiment [5], -0.75%; in experiment [6], 4.75%. Also, the inhibition turned out to be 6.92% in experiment [7], 0.39% in [8], 2.05% in [9] and 2.67% in experiment [10].

In the case of `COc1ccc2cc(-c3c(-c4ccncc4)nc(-c4ccc(S(C)(=O)=O)cc4C)n3C)ccc2c1`, the inhibition in experiment [1] came to 17.6%; in [2], 4.05%; in experiment [3], 16.2%; in [4], 1.31%; in [5] it was 12.7%; in experiment [6], 43.9%. Moreover, the inhibition in experiment [7] was determined as 95.3%; in experiment [8] it was 0.86%; in experiment [9], 0.3%; in experiment [10], 4.65%.

For `Fc1ccc(-c2ncn(CCCN3CCOCC3)c2-c2ccncc2)cc1`, the inhibition in experiment [1] was 3.87%; in [2], 0.52%; in [3], 5.52%; in [4], -0.04%; in experiment [5], 10.1%; in [6], 1.1%. In addition, the inhibition in experiment [7] came out at 3.83%; in experiment [8], 2.31%; in experiment [9], 1.14%; in [10], 2.27%.
